Measured values published in PubChem BioAssay (NCATS).
Results filed as inconclusive are left out. Where a call stands in place of a potency, no number is given. Activity calls are given as the source filed them. Unless noted, the call rests on the fitted dose curve; in most records, active means well fitted curve in the direction sought with a large enough effect; inconclusive means small, poorly fitted or top-dose-only effect, or another doubt; inactive means no such curve, though single readings can be large; an effect the other way counts as inactive or inconclusive.

Tests used:
[1] = qHTS profiling of the MIPE4 collection as inhibitors of Plasmodium falciparum (3D7) proliferation (AID 743344; call rule not given here); conditions: P. falciparum 3D7 in erythrocytes, SYBR Green DNA fluorescence, 72 h; at 28.5 µM
Method in brief: (§1)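 Parasite DNA was quantified by SYBR Green I fluorescence (ex 485, em 535 nm) after overnight lysis in saponin/Triton buffer at room temperature. Cultures at 0.3% parasitemia and 2.5% hematocrit were first exposed to compound for 72 h at 37 C; signals were normalised to artemisinin (0.29 uM) and vehicle wells.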

[2] = qHTS profiling of the MIPE4 collection as inhibitors of Plasmodium falciparum (DD2) proliferation (AID 743345; call rule not given here); conditions: P. falciparum Dd2 in erythrocytes, SYBR Green DNA, 72 h; at 28.5 µM
Method in brief: as §1

[3] = qHTS profiling of the MIPE4 collection as inhibitors of Plasmodium falciparum (DD2) proliferation (Rep 2) (AID 743346; call rule not given here); conditions: P. falciparum Dd2 in erythrocytes, SYBR Green DNA, 72 h; at 28.5 µM
Method in brief: as §1

[4] = qHTS profiling of the MIPE4 collection as inhibitors of Plasmodium falciparum (HB3) proliferation (AID 743347; call rule not given here); conditions: P. falciparum HB3 in erythrocytes, SYBR Green DNA, 72 h; at 28.5 µM
Method in brief: as §1

[5] = molecular target: Phospholipid hydroperoxide glutathione peroxidase GPX4 (Homo sapiens) (UniProt P36969); assay: Primary qHTS Assay for Inhibitors of Recombinant Selenoprotein Glutathione Peroxidase 4 (GPX4) (AID 1845192); conditions: outcome: dose series up to 50 µM unless noted; further: series mostly up to about 50 µM; nearly all actives have a fitted effect of over 65% in size
Method in brief: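 qHTS, GR-coupled: GPX4 200 nM + cpd 30 min RT → GSH 1 mM, NADPH 0.5 mM, GR 100 nM → CHP 0.5 mM start; fluor 340/450 at t0 and t15 min; no-enzyme wells as control.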

[6] = qHTS drug screen for cell cycle checkpoint inhibitors in PARPi-resistant BRCA-mutant ovarian cancer cell lines. (AID 1963452; calls by dose curve); conditions: PEO1/OlaR viability, CellTiter-Glo luminescence, 96 h, stronger effect = lower value
Method in brief: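 PEO1, PEO4 and PEO1/OlaR ovarian cancer cells, 600 per well, exposed 96 h at 37C to a dilution series. Viability read by CellTiter-Glo luminescence, normalized to DMSO and empty wells; activity summarized as Z-AUC.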

[7] = molecular target: Mitogen-activated protein kinase 10 (Mus musculus) (UniProt Q61831); assay: JNK3 AlphaScreen Assay (AID 530; active means well fitted curve in either direction with a large enough effect, not every such curve was filed as active;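 further: kinase came from lysate of stimulated human HepG2 cells; signal reports phosphorylation of biotinylated GST-cJun 1-79 at Ser73 with 10 µM ATP; series mostly up to about 57 µM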)
Method in brief: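 Phosphorylation of biotinylated GST-cJun(1-79) at Ser73 is measured by AlphaScreen proximity luminescence. Enzyme is JNK3 in HepG2 lysates activated with interleukin-1beta and tumor necrosis factor alpha; ATP is 10 uM final.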

[8] = molecular target: Cytochrome P450 3A4 (Homo sapiens) (UniProt P08684); assay: qHTS Assay for Inhibitors and Substrates of Cytochrome P450 3A4 (AID 884); further: nearly all actives have a fitted effect of over 50% in size; further: potency means the concentration at half of the fitted maximal effect
Method in brief: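 Luminescent readout of luciferin produced by CYP3A4 (20 nM) dealkylation of Luciferin-PPXE, 25 uM (its KM). NADPH-driven reaction ran 60 min at RT after 10 min compound preincubation; data scaled to 57 uM ketoconazole as 100% inhibition.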

[9] = molecular target: Calcium and integrin-binding protein 1 (Homo sapiens) (UniProt Q99828); assay: Primary qHTS for Identification of Calcium Integrin Binding Protein 1 (CIB1) Competitor (AID 1508620);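 further: GST tagged CIB1 binding a fluorescein labelled alphaIIb integrin peptide tracer; top concentration of the series differs between compounds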
Method in brief: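 Fluorescence polarization competition: CIB1-GST (1 uM final) preincubated with compound 15 min at room temperature, then FITC-labeled alphaIIb peptide (100 nM final) added for another 15 min. Polarization read at Ex 480/Em 540.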

[10] = molecular target: Cytochrome P450 3A4 (Homo sapiens) (UniProt P08684); assay: qHTS Assay for Activators of Cytochrome P450 3A4 (AID 885); further: nearly all actives have a fitted effect of over 65% in size
Method in brief: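 Luminescent readout of luciferin formed from 25 uM Luciferin-PPXE (KM level) by 20 nM CYP3A4 in 200 mM KPO4, with 60 min NADPH-driven reaction at room temperature after 10 min compound exposure. Ketoconazole (57 uM) defined 100% inhibition.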

Chain of Calcium and integrin-binding protein 1 (Homo sapiens) (Q99828 whole entry, looked up): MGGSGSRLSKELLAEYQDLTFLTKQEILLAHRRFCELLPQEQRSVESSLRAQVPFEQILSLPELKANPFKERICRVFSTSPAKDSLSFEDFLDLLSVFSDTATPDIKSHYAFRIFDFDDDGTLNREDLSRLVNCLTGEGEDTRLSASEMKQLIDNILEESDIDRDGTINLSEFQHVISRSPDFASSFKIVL
Chain of Cytochrome P450 3A4 (Homo sapiens) (P08684 whole entry, looked up): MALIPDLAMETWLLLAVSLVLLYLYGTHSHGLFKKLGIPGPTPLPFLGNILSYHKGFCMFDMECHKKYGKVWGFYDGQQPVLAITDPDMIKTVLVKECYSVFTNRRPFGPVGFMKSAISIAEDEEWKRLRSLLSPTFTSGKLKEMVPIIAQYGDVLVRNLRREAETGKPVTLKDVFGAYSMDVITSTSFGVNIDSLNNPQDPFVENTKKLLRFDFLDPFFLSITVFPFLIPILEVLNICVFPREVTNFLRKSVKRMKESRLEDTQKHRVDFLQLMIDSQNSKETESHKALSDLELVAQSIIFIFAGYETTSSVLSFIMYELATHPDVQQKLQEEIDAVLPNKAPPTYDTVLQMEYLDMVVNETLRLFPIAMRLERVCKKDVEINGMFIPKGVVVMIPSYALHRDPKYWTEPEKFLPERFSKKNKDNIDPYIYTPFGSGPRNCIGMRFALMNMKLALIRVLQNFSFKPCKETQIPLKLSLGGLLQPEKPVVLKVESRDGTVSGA
Chain of Phospholipid hydroperoxide glutathione peroxidase GPX4 (Homo sapiens) (P36969 whole entry, looked up): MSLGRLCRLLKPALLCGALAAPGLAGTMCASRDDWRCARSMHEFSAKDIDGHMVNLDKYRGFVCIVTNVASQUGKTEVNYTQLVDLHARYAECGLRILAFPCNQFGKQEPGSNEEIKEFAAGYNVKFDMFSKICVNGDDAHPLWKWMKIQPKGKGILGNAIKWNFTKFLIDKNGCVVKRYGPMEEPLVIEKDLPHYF

Question: For CC(C)(C)n1nc(Cc2cccc3ccccc23)c2c(N)ncnc21, which parasite growth, % of DMSO control [1] is on record?
Answer: 23.2%

Question: And the parasite growth remaining, % of DMSO control (lower = more inhibition) [2]?
Answer: 58%

Question: What about the parasite growth, % of control (lower = inhibition) [3] of the same molecule?
Answer: 52.6%

Question: What about the growth, % of control [4] of the same molecule?
Answer: 12.7%

Question: What does the source list for [2H]C([2H])(Nc1nc(-c2ccccc2C([2H])(C([2H])([2H])[2H])C([2H])([2H])[2H])ncc1C)c1ccc(-n2ccnn2)cc1?
Answer: Potency [5]: inactive; Z-AUC [6]: -0.917 (inactive); Z-AUC ([6]; measured here: PEO1 parental Z-AUC): -1.16; Z-AUC ([6]; measured here: PEO4 Z-AUC): -0.866

Question: Which outcome [7] does the source give for Cc1nc(N2CCOCC2)c2nc(-c3ccccc3)n(CCCN(C)C)c2n1 here?
Answer: inactive

Question: What about the Potency [8] of the same molecule?
Answer: inactive

Question: What about the Potency [9] of the same molecule?
Answer: inactive

Question: For CCCn1c(-c2ccc(F)cc2)nc2c(NCCN(C)C)nc(C)nc21, which outcome [7] is on record?
Answer: inactive

Question: And the Potency [8]?
Answer: inactive

Question: And the Potency [9]?
Answer: inactive

Question: What does the source list for CCN(CC)CCCCn1c(-c2ccccc2)nc2c(Nc3ccccc3)nc(C)nc21?
Answer: outcome [7]: inactive; Potency [8]: inactive; Potency [9]: inactive

Question: For COCCNc1nc(C)nc2c1nc(-c1ccccc1)n2C1CCN(Cc2ccccc2)C1 (configuration not stated), which outcome [7] is on record?
Answer: inactive

Question: And the Potency [8]?
Answer: 12.6 µM (active)

Question: What about the Potency [10] of the same molecule?
Answer: inactive

Question: And the Potency [9]?
Answer: inactive

Question: Which outcome [7] does the source give for CCCn1c(-c2ccc(F)cc2)nc2c(NC3CCN(Cc4ccccc4)CC3)nc(C)nc21 here?
Answer: inactive

Question: What about the Potency [8] of the same molecule?
Answer: inactive

Question: And the Potency [9]?
Answer: inactive

Question: For Cc1nc(N2CCOCC2)c2nc(-c3ccccc3)n(CCN(C)C)c2n1, which outcome [7] is on record?
Answer: inactive

Question: And the Potency [8]?
Answer: inactive

Question: And the Potency [9]?
Answer: inactive

Question: With CCN(CC)CCn1c(-c2ccccc2)nc2c(NCCO)nc(C)nc21 as the molecule, how does the outcome [7] read?
Answer: inactive

Question: What about the Potency [8] of the same molecule?
Answer: inactive

Question: What about the Potency [9] of the same molecule?
Answer: inactive

Question: Which outcome [7] does the source give for CCCn1c(-c2ccc(F)cc2)nc2c(NCC(C)(C)CN(C)C)nc(C)nc21 here?
Answer: inactive

Question: What about the Potency [8] of the same molecule?
Answer: 15.8 µM (active)

Question: And the Potency [10]?
Answer: inactive

Question: And the Potency [9]?
Answer: inactive

Question: Which outcome [7] does the source give for CCCn1c(-c2ccc(F)cc2)nc2c(N3CCCN(Cc4ccccc4)CC3)nc(C)nc21 here?
Answer: inactive

Question: And the Potency [8]?
Answer: 3.16 µM (active)

Question: And the Potency [10]?
Answer: inactive

Question: And the Potency [9]?
Answer: inactive

Question: What does the source list for CCN1CCCC1Cn1c(-c2ccccc2)nc2c(N(CCOC)CCOC)nc(C)nc21 (configuration not stated)?
Answer: outcome [7]: inactive; Potency [8]: 15.8 µM (active); Potency [10]: inactive; Potency [9]: inactive

Question: With CCCn1c(-c2ccc(F)cc2)nc2c(NCCCCN(CC)CC)nc(C)nc21 as the molecule, how does the outcome [7] read?
Answer: inactive

Question: And the Potency [8]?
Answer: 10 µM (active)

Question: What about the Potency [10] of the same molecule?
Answer: inactive

Question: What about the Potency [9] of the same molecule?
Answer: inactive

Question: What does the source list for Cc1nc(NCc2ccccc2)c2nc(-c3ccccc3)n(CC3CCN(C)CC3)c2n1?
Answer: outcome [7]: inactive; Potency [8]: inactive; Potency [9]: inactive

Question: Which outcome [7] does the source give for CCCn1c(C)nc2c(N3CCC(N4CCN(C)CC4)CC3)nc(C)nc21 here?
Answer: inactive

Question: And the Potency [8]?
Answer: inactive

Question: And the Potency [9]?
Answer: inactive

Question: For Cc1nc(N2CCOCC2)c2nc(-c3ccccc3)n(CCN3CCCCC3)c2n1, which outcome [7] is on record?
Answer: inactive

Question: And the Potency [8]?
Answer: 2.51 µM (active)

Question: What about the Potency [10] of the same molecule?
Answer: inactive

Question: And the Potency [9]?
Answer: inactive

Question: What does the source list for Cc1nc(NCc2ccccc2)c2nc(-c3ccccc3)n(CCN3CCCCC3)c2n1?
Answer: outcome [7]: inactive; Potency [8]: 2.51 µM (active); Potency [10]: inactive; Potency [9]: inactive

Question: For CCCn1c(C)nc2c(NCCOC)nc(C)nc21, which outcome [7] is on record?
Answer: inactive

Question: What about the Potency [8] of the same molecule?
Answer: inactive

Question: And the Potency [9]?
Answer: inactive

Question: Which results are given for CCN(CC)CCCCn1c(-c2ccccc2)nc2c(N(CCOC)CCOC)nc(C)nc21?
Answer: outcome [7]: inactive; Potency [8]: 12.6 µM (active); Potency [10]: inactive; Potency [9]: inactive

Question: For CCCn1c(-c2ccc(F)cc2)nc2c(N3CCN(Cc4nc(OC)cc(OC)n4)CC3)nc(C)nc21, which outcome [7] is on record?
Answer: inactive

Question: What about the Potency [8] of the same molecule?
Answer: 3.98 µM (active)

Question: What about the Potency [10] of the same molecule?
Answer: inactive

Question: What about the Potency [9] of the same molecule?
Answer: inactive

Question: With CCN(CC)CCCC(C)n1c(-c2ccccc2)nc2c(N(CCOC)CCOC)nc(C)nc21 (configuration not stated) as the molecule, how does the outcome [7] read?
Answer: inactive

Question: And the Potency [8]?
Answer: 10 µM (active)

Question: What about the Potency [10] of the same molecule?
Answer: inactive

Question: What about the Potency [9] of the same molecule?
Answer: inactive

Question: For CCCCNc1nc(C)nc2c1nc(-c1ccccc1)n2CCN1CCCC1, which outcome [7] is on record?
Answer: inactive

Question: And the Potency [8]?
Answer: 12.6 µM (active)

Question: And the Potency [10]?
Answer: inactive

Question: What about the Potency [9] of the same molecule?
Answer: inactive

Question: Which results are given for CCN(CC)CCCCn1c(-c2ccccc2)nc2c(NCCOC)nc(C)nc21?
Answer: outcome [7]: inactive; Potency [8]: inactive; Potency [9]: inactive

Question: Which outcome [7] does the source give for CCN(CC)CCn1c(-c2ccccc2)nc2c(N3CCOCC3)nc(C)nc21 here?
Answer: inactive

Question: And the Potency [8]?
Answer: inactive

Question: And the Potency [9]?
Answer: inactive

Question: Which outcome [7] does the source give for CCCn1c(C)nc2c(NCCCN3CCCCC3C)nc(C)nc21 (configuration not stated) here?
Answer: inactive

Question: And the Potency [8]?
Answer: inactive

Question: What about the Potency [9] of the same molecule?
Answer: inactive

Question: For COCCNc1nc(C)nc2c1nc(-c1ccccc1)n2CC1CCN(C)CC1, which outcome [7] is on record?
Answer: inactive

Question: What about the Potency [8] of the same molecule?
Answer: inactive

Question: What about the Potency [9] of the same molecule?
Answer: inactive

Question: For Cc1nc(N2CCOCC2)c2nc(-c3ccccc3)n(CCCN3CCOCC3)c2n1, which outcome [7] is on record?
Answer: inactive

Question: And the Potency [8]?
Answer: 15.8 µM (active)

Question: What about the Potency [10] of the same molecule?
Answer: inactive

Question: What about the Potency [9] of the same molecule?
Answer: inactive

Question: What does the source list for Cc1nc(NCc2ccccc2)c2nc(-c3ccccc3)n(CCCN(C)C)c2n1?
Answer: outcome [7]: inactive; Potency [8]: 12.6 µM (active); Potency [10]: inactive; Potency [9]: inactive

Question: Which results are given for CCCn1c(C)nc2c(NCCCCN3CCCC3)nc(C)nc21?
Answer: outcome [7]: inactive; Potency [8]: inactive; Potency [9]: inactive
